# Measurements reported in the supplement of paper PMC10338343.
# ± gives the standard deviation.
# Tested on: MILI (PIWIL2) piRISC loaded with piRNA #1 (26 nt)
# Assay: pre-steady-state target cleavage rate (min^-1); guide: piRNA #1 5'p-UGAGGUAGUAGGUUGUAUAGUAUCCA; MIWI and MILI are mouse PIWI proteins and EfPiwi is from a freshwater sponge; tags in brackets are library labels; higher = faster piRNA-guided slicing of the target
# Conditions: auxiliary factor: 500 nM mouse GTSF1
# Description: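 Cleave-'n-Seq: a library of target RNAs (target site embedded in constant flanks, ACAGCATTCCGCGTTAGTGATATCCG... 5' flank; DNA-blocked outside the site) at 0.1 nM was incubated with 1 nM active mouse MILI or MIWI piRISC (synthetic 5'-monophosphorylated piRNA guide) with or without 500 nM mouse GTSF1 at 33 °C for 1 min to 16 h. Uncleaved targets were sequenced and normalised to non-target controls, and the pooled three trials were fitted to a burst-and-steady-state model to give the pre-steady-state cleavage rate (min^-1; k3 is constrained to at most 1e-4). Sequence is the target site only; target names encode pairing extent (gX:gY) and contiguous / 1-mismatch / 2-mismatch / bulge geometry. Fits with R² ≤ 0 are excluded.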
row,Sequence,pre-steady-state target cleavage rate
1,GGAGUGGAUACUAUACAAGCUACUACGUCA,0.0651 ± 0.013
2,GGAGACCAUACUAUACAACCUACCUACCUCA,0.129 ± 0.017
3,GGAGACCUUACUAUACAACCUAAUACCUCA,0.102 ± 0.014
4,GGAGACCUAACUAUACAACCUACUACCACA,0.176 ± 0.038
5,GGAGAGGAUACUAUACAUGGUACUACCUCA,0.00387 ± 0.0028
6,GGAGACCUAUCUAUAGAACCUACUACCUGA,0.00618 ± 0.0029
7,GGAGAGGAUAGUUUACAACCUACUACCUCA,0.0583 ± 0.0089
8,GGAGUGGAUACUAUACAUCCUACUAGCUCA,0.0444 ± 0.0086
9,GGAGACCUUAAUAUACAACCUACUACCUCA,0.0318 ± 0.0064
10,GGAGAGGAUACUUAACAACCUACUACCUCA,0.163 ± 0.013
11,GGAGACGAUACUAUACAACCUACAACCACA,0.0888 ± 0.035
12,GGAGACCAUACUAUACAACCUACUAACCUCA,0.226 ± 0.019
13,GGAGACCUAUGUAUACAACCGACUACCUCA,0.00448 ± 0.0021
14,GGAGACGAUACUAUUGAACCUACUACCUCA,0.157 ± 0.016
15,GGAGAGGAUACAAUACAACCUAGUACCUCA,0.0411 ± 0.0087
16,GGAGACCUAACUAUACCACCUACUACCUCA,0.0944 ± 0.018
17,GGAGACCUAUGUAUACAACGUUCUACCUCA,0.00392 ± 0.0018
18,GGAGACGAUACUAUACAACCUACUACGUCA,0.081 ± 0.012
19,GGAGAGGAUACUAUAGAACCUACUUCCUCA,0.00501 ± 0.0029
20,GGAGACGUUACUAUACAACCUACUAGCUCA,0.0954 ± 0.016

row,Sequence,pre-steady-state target cleavage rate
1,GGAGUGGAUACUUUACAACCUACAACCUCA,0.0647 ± 0.0091
2,GGAGAGGAUUCUAUACAAGCUACUACCUCA,0.15 ± 0.01
3,GGAGACCUAACUAUACAACCUACUUCGUCA,0.0423 ± 0.017
4,GGAGACCUAUGAUAUCAUCCUACAACCUCA,0.00348 ± 0.003
5,GGAGACCUUACUAUACAAGCUACUACCUGA,0.158 ± 0.021
6,GGAGUGGAUACAAUACUACCUACUACCUCA,0.16 ± 0.013
7,GGAGACCUAUGAUAUGAACCUACUUACCUCA,< 0.0001
8,GGAGACCAUAGUUUACAACCUACUACCUCA,0.0547 ± 0.0081
9,GGAGACCAUACAAUACAACCUACUAGCUCA,0.181 ± 0.029
10,GGAGACCUAUGUAUACAACCUACUACCAUCA,0.0684 ± 0.01
11,GGAGACCUAUCUAUUACAACCUACUACCUCA,0.0546 ± 0.0098
12,GGAGACCUAACUAUACAAGCUAGUACCUCA,0.0871 ± 0.019
13,GGAGAGGAGUACUAUACAACCUACUACCUCA,0.0702 ± 0.0063
14,GGAGACCUAUGUAUACAACCUACAAGCUCA,0.0033 ± 0.0026
15,GGAGACCUUCUAUACAACCUACUACCUCA,0.0879 ± 0.016
16,GGAGACCUAUGUAUACAACCUACUGCCUCA,0.0511 ± 0.0081
17,GGAGACCUAACUAAACAACCUACUACCACA,0.139 ± 0.027
18,GGAGACGAUACUAUACUACCUACUUCCUCA,0.101 ± 0.016
19,GGAGUGGAUACUAUAGCAACCUACUACCUCA,0.188 ± 0.009
20,GGAGACCAUAGUAUACAACCUACAACCUCA,0.129 ± 0.017
